Consider 39 compounds from PubChem BioAssay (NCI).

The panel holds about 83,000 compounds, 20% with a hit somewhere; the sample as a whole holds those more often.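 Results are percent growth after 48 hours of single-concentration exposure. 100 means growth as in untreated cells, lower positive values show inhibition; negative values down to -100 show cell death.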 Values without a mark were called inactive. Calls of active or inactive are those of the source. Rule for the calls: active = growth percent below 10; inactive = the rest.

The first experiment relates to RPMI-8226 leukemia. Put plainly: NCI-60 one-dose screen, 48 h (100 = growth as untreated, 0 = no growth, -100 = all killed). The conditions noted are these: 10 µM unless noted.
With `Nc1nc(N)c2c(n1)NC1(C=C(O)c3ccccc31)C1=C(N2)c2ccccc2C1=O` (stereo not drawn), the growth was 107%.
Still for that read-out and setting: in the case of `COc1ccc(CCN2C(=O)/C(=C/c3ccc(C4Oc5ccccc5C5CC(c6cccc(OC)c6)=NN54)cc3)SC2=S)cc1` (stereo not drawn) it was 103%.
Same read-out and setting: in the case of `O=C(Nc1ccc(N2CCNCC2)cc1)c1[nH]ncc1Nc1cc(Oc2ccccc2)ncn1` it was -52.9% (active).
The same measure, in the same setting: to `O=C(CCc1nnc2sc(Cc3ccccc3Cl)nn12)c1nc2ncccc2[nH]1` belongs 103%.
With `O=NN(Cc1cccnc1)C(=O)NC1CCCCC1`, the growth is 95.3%.
Turning to `CN(C)/C=C1\SC(=Nc2ccc(Cl)cc2)NC1=O`, the growth was 108%.
Regarding `CCOC(=O)c1cc2c(n1Cc1ccccc1)-c1oncc1CCC2`, the growth was 64.4%.
For the compound `O=C(c1ccccc1)N(C(=S)NCCc1ccc(Cl)cc1)c1ccccc1`, the growth was -30.9% (active).
Consider `COc1cccc(/C=C/C(=O)c2c(C)nc3ccccc3c2/C=C/c2ccccc2)c1OC`, for which the growth is 6.11% (active).
The same measure, in the same setting: to `CCOC(=O)c1cc2c(n1Cc1cccc(OC)c1)-c1oncc1CCC2` belongs 19.1%.
The same measure, in the same setting: to `COc1ccc(OC)c(NC(=O)/C(C#N)=C/c2ccco2)c1` belongs 93.7%.
On to `CCc1ccc(CNCC(O)c2ccccc2)cc1` (stereo not drawn), for which the growth is 34.3%.
Same read-out and setting: to `CC/C=C\C[C@H](O)C/C=C1/C(=O)C=C[C@@H]1C/C=C\CCCC(=O)OCCS(=O)(=O)c1ccccc1` belongs 14.6%; to `O=C1c2cc(Br)ccc2Oc2cc([N+](=O)[O-])ccc2N1c1ccc(I)cc1F`, 104%; to `COc1ccc(/C=C/C(=O)c2c(C)nc3ccccc3c2/C=C/c2ccccc2)cc1O`, 25.6%.
On the same count and under the same terms, to `COc1ccc(-c2nc(N3CCN(C(=O)C4CCCCC4)CC3)c3c4c(sc3n2)CCCC4)cc1` belongs 2.49% (active).
For `O=c1oc2ccc(F)cc2c(=O)n1-c1ccc(Cl)cc1F`, the growth was -23.1% (active).
Same read-out and setting: in the case of `COc1cc(C(=O)Nc2ccc(-c3nc4ccccc4[nH]3)cc2)cc(OC)c1OC` it was 19.2%.
`O=c1oc2ccc(Cl)cc2c(=O)n1-c1ccc(I)cc1F`: the growth is -25.3% (active).
For the compound `CCC1=C[C@@H]2CN(C1)Cc1c([nH]c3ccccc13)[C@@](C(=O)OC)(c1cc3c(cc1OC)N(C)[C@H]1[C@@](O)(C(=O)OC)[C@H](OC(C)=O)[C@]4(CC)[C@@H]5C[C@@H]5CN5CC[C@]31[C@@H]54)C2`, the growth is -20.3% (active).
In the case of `O=c1oc2ccc(F)cc2c(=O)n1-c1ccc(I)cc1F`, the growth is -20.4% (active).
`COc1ccc(C2C3=C(COC3=O)N(CCO)c3cc4c(cc32)CCC4)cc1OC` (stereo not drawn): the growth is 33.4%.
The same measure, in the same setting: to `O=c1oc2ccc(I)cc2c(=O)n1-c1ccc(Cl)cc1F` belongs -24.8% (active).
Same read-out and setting: to `O=C1OC(c2ccccc2)(c2ccccc2)c2ccsc21` belongs 89.1%; to `O=c1oc2ccc(-c3ccc(F)cc3F)cc2c(=O)n1-c1cccc(C(F)(F)F)c1`, -6.6% (active).
With `Cn1nc(C(C)(C)C)cc1NC(=O)Cc1ccc(/C=C2\C(=O)Nc3ccccc32)cc1`, the growth was 28.7%.
As to `Cc1ccc(Nc2nc(N)c3ccccc3n2)cc1Cl`, the growth was 24%.
Still for that read-out and setting: in the case of `O=C(c1ccccc1)N(CCc1ccc(Cl)cc1)C(=S)N(C(=O)c1ccccc1)c1ccccc1` it was -27% (active); in that of `O=C(COc1cc(O)c2c(=O)cc(-c3ccccc3)oc2c1)Nc1ccccc1`, 93.3%; in that of `O=C1c2cc(I)ccc2Oc2cc([N+](=O)[O-])ccc2N1c1ccc(Cl)cc1F`, 87.4%.
On the same count and under the same terms, to `Nc1ccc(-c2nn3c(CCC(=O)c4nc5ncccc5[nH]4)nnc3s2)c(O)c1` belongs 101%; to `COc1c(B(O)O)cccc1-c1nc2ccc3[nH]ncc3c2c2c1C1CCC2C1` (stereo not drawn), 39.7%.
Consider `Oc1c(CN2CCN(c3ccccc3F)CC2)cc(Br)c2cccnc12`, for which the growth was -0.421% (active).
The same measure, in the same setting: to `O=C(Nc1ccc(F)cc1F)c1cc(Br)ccc1O` belongs -10.4% (active); to `O=C(Nc1ccc(N2CCNCC2)cn1)c1[nH]ncc1Nc1ncnc2sccc12`, 1.87% (active); to `O=C1c2ccc3c4c(ccc(c24)C(=O)N1CCCCO)C(=O)N(CCCCO)C3=O`, 16.8%.
Still for that read-out and setting: in the case of `CC[C@]1(O)C[C@@H]2CN(CCc3c([nH]c4ccccc34)[C@@](C(=O)OC)(c3cc4c(cc3OC)N(C)[C@H]3[C@@](O)(C(=O)OC)[C@H](OC(=O)CCCBr)[C@]5(CC)C=CCN6CC[C@]43[C@@H]65)C2)C1` it was 6.27% (active).
The same measure, in the same setting: to `Nc1ncnc(N)c1NC(=O)c1ccc(OCc2ccccc2)cc1` belongs 105%; to `O=c1oc2ccc(Cl)cc2c(=O)n1-c1ccc(F)cc1F`, -1.02% (active).

A further experiment relates to OVCAR-8 ovarian. The experiment is described as above. The conditions noted are these: 10 µM unless noted.
For `Nc1nc(N)c2c(n1)NC1(C=C(O)c3ccccc31)C1=C(N2)c2ccccc2C1=O` (stereo not drawn), the growth was 103%.
In the case of `COc1ccc(CCN2C(=O)/C(=C/c3ccc(C4Oc5ccccc5C5CC(c6cccc(OC)c6)=NN54)cc3)SC2=S)cc1` (stereo not drawn), the growth was 102%.
As for `O=C(Nc1ccc(N2CCNCC2)cc1)c1[nH]ncc1Nc1cc(Oc2ccccc2)ncn1`, the growth is 26.9%.
Still for that read-out and setting: to `O=C(CCc1nnc2sc(Cc3ccccc3Cl)nn12)c1nc2ncccc2[nH]1` belongs 93.4%.
`O=NN(Cc1cccnc1)C(=O)NC1CCCCC1`: the growth is 104%.
Take `CN(C)/C=C1\SC(=Nc2ccc(Cl)cc2)NC1=O`: the growth was 97.8%.
The same measure, in the same setting: to `CCOC(=O)c1cc2c(n1Cc1ccccc1)-c1oncc1CCC2` belongs 80.9%; to `O=C(c1ccccc1)N(C(=S)NCCc1ccc(Cl)cc1)c1ccccc1`, 105%; to `COc1cccc(/C=C/C(=O)c2c(C)nc3ccccc3c2/C=C/c2ccccc2)c1OC`, 21.6%.
Same read-out and setting: in the case of `CCOC(=O)c1cc2c(n1Cc1cccc(OC)c1)-c1oncc1CCC2` it was 33.4%; in that of `COc1ccc(OC)c(NC(=O)/C(C#N)=C/c2ccco2)c1`, 102%.
Consider `CCc1ccc(CNCC(O)c2ccccc2)cc1` (stereo not drawn), for which the growth is 72.2%.
The same measure, in the same setting: in the case of `CC/C=C\C[C@H](O)C/C=C1/C(=O)C=C[C@@H]1C/C=C\CCCC(=O)OCCS(=O)(=O)c1ccccc1` it was 26.3%; in that of `O=C1c2cc(Br)ccc2Oc2cc([N+](=O)[O-])ccc2N1c1ccc(I)cc1F`, 94.6%.
Consider `COc1ccc(/C=C/C(=O)c2c(C)nc3ccccc3c2/C=C/c2ccccc2)cc1O`, for which the growth is 30.9%.
The same measure, in the same setting: in the case of `COc1ccc(-c2nc(N3CCN(C(=O)C4CCCCC4)CC3)c3c4c(sc3n2)CCCC4)cc1` it was -44.7% (active).
The same measure, in the same setting: to `O=c1oc2ccc(F)cc2c(=O)n1-c1ccc(Cl)cc1F` belongs 9.27% (active); to `COc1cc(C(=O)Nc2ccc(-c3nc4ccccc4[nH]3)cc2)cc(OC)c1OC`, 27.1%.
On the same count and under the same terms, in the case of `O=c1oc2ccc(Cl)cc2c(=O)n1-c1ccc(I)cc1F` it was 8.73% (active); in that of `CCC1=C[C@@H]2CN(C1)Cc1c([nH]c3ccccc13)[C@@](C(=O)OC)(c1cc3c(cc1OC)N(C)[C@H]1[C@@](O)(C(=O)OC)[C@H](OC(C)=O)[C@]4(CC)[C@@H]5C[C@@H]5CN5CC[C@]31[C@@H]54)C2`, 14.5%.
On to `O=c1oc2ccc(F)cc2c(=O)n1-c1ccc(I)cc1F`, for which the growth was 8.61% (active).
Still for that read-out and setting: in the case of `COc1ccc(C2C3=C(COC3=O)N(CCO)c3cc4c(cc32)CCC4)cc1OC` (stereo not drawn) it was 26.7%; in that of `O=c1oc2ccc(I)cc2c(=O)n1-c1ccc(Cl)cc1F`, 8.33% (active).
As to `O=C1OC(c2ccccc2)(c2ccccc2)c2ccsc21`, the growth is 101%.
Same read-out and setting: to `O=c1oc2ccc(-c3ccc(F)cc3F)cc2c(=O)n1-c1cccc(C(F)(F)F)c1` belongs 8.92% (active); to `Cn1nc(C(C)(C)C)cc1NC(=O)Cc1ccc(/C=C2\C(=O)Nc3ccccc32)cc1`, 54.6%.
As for `Cc1ccc(Nc2nc(N)c3ccccc3n2)cc1Cl`, the growth was 57.8%.
On the same count and under the same terms, in the case of `O=C(c1ccccc1)N(CCc1ccc(Cl)cc1)C(=S)N(C(=O)c1ccccc1)c1ccccc1` it was 106%; in that of `O=C(COc1cc(O)c2c(=O)cc(-c3ccccc3)oc2c1)Nc1ccccc1`, 87.2%.
On the same count and under the same terms, to `O=C1c2cc(I)ccc2Oc2cc([N+](=O)[O-])ccc2N1c1ccc(Cl)cc1F` belongs 91%; to `Nc1ccc(-c2nn3c(CCC(=O)c4nc5ncccc5[nH]4)nnc3s2)c(O)c1`, 98.2%; to `COc1c(B(O)O)cccc1-c1nc2ccc3[nH]ncc3c2c2c1C1CCC2C1` (stereo not drawn), 59.9%.
On the same count and under the same terms, in the case of `Oc1c(CN2CCN(c3ccccc3F)CC2)cc(Br)c2cccnc12` it was -49% (active).
On to `O=C(Nc1ccc(F)cc1F)c1cc(Br)ccc1O`, for which the growth is 8.63% (active).
For `O=C(Nc1ccc(N2CCNCC2)cn1)c1[nH]ncc1Nc1ncnc2sccc12`, the growth is -33.5% (active).
On the same count and under the same terms, in the case of `O=C1c2ccc3c4c(ccc(c24)C(=O)N1CCCCO)C(=O)N(CCCCO)C3=O` it was 75.4%; in that of `CC[C@]1(O)C[C@@H]2CN(CCc3c([nH]c4ccccc34)[C@@](C(=O)OC)(c3cc4c(cc3OC)N(C)[C@H]3[C@@](O)(C(=O)OC)[C@H](OC(=O)CCCBr)[C@]5(CC)C=CCN6CC[C@]43[C@@H]65)C2)C1`, 19.4%; in that of `Nc1ncnc(N)c1NC(=O)c1ccc(OCc2ccccc2)cc1`, 102%.
Still for that read-out and setting: to `O=c1oc2ccc(Cl)cc2c(=O)n1-c1ccc(F)cc1F` belongs 11.4%.
